Measles CPE = compounds protecting cells from measles virus cytopathic effect, primary screen, measles RdRp inhibitor project, single point, MLSMR library, absorbance; Measles virus-infected cells, CPE protection; protection (pct of control), % at 4 µM; hit rate 1.5% among 140,000; AID 841, 2007; in the data active = protection mostly above about 24%, no sharp cut-off; inactive = mostly below about 26%
CYP2C9 inhib = blockers of cytochrome P450 2C9 activity – biochemical, luminescence, ADME assay, primary screen | P11712 | CYP2C9 Supersomes, luciferin-H conversion | inhibition, % at 5 µM | hit rate 20% among 96,000 | AID 777, 2007;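 active = blocking of liver enzyme CYP2C9 beyond about 50% at 5 µM, limit read from the data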
Target sequence (P11712 whole entry, looked up): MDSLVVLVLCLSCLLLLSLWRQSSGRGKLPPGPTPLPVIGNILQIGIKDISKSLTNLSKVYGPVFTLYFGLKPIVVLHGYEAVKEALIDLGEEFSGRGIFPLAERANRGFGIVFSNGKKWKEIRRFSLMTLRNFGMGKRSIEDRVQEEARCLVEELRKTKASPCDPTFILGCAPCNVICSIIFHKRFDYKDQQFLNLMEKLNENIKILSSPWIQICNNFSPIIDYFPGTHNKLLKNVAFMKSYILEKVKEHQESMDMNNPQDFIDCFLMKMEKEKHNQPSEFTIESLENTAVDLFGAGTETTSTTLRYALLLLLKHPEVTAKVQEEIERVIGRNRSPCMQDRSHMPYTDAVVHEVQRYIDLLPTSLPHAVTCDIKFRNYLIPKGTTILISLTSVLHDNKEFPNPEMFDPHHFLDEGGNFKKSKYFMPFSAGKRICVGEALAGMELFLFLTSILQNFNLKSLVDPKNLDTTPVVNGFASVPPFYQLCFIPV
CYP2C9 act = human CYP2C9 activators, primary screen, biochemical, luminescence; recombinant CYP2C9, luciferin-H conversion; stronger effect = higher value; factor 1 = untreated enzyme, 0 = blocked; activation factor at 5 µM; hit rate 1.4% among 96,000;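 active = activation factor of 2 or more for CYP2C9 at a 5 µM dose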
CYP2C19 act = human CYP2C19 activators, primary screen, biochemical, luminescence; Cytochrome P450 2C19 (Homo sapiens), P33261; recombinant CYP2C19, luciferin-H EGE luminescence; stronger effect = higher value; 0 = fully inhibited enzyme, 1 = untreated enzyme; activation factor at 5 µM; 96,000 tested, under 10 active;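 active = activation factor of at least 2 at 5 µM in the primary screen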
CYP2C19 inhib = blockers of cytochrome P450 2C19 activity – biochemical, luminescence, ADME assay, primary screen; CYP2C19 Supersomes, luciferin-H EGE luminescence, 30 min; P33261; hit rate 21% among 96,000; inhibition, % at 5 µM;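 active = CYP2C19 inhibition above a set limit at 5 µM in the primary screen, cut at about 50% in these data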
Numbers stand for hits. Compounds with a hit are over-represented: about 22% of the library has one in this group of screens.

What do the screens show for `Cc1ccc(NC(=O)c2ccc(OC(=O)c3cc4ccccc4o3)cc2)cc1`?
Measles CPE: inactive; CYP2C9 inhib: inactive; CYP2C9 act: inactive; CYP2C19 act: inactive; CYP2C19 inhib: inactive

How did COc1ccc(CNC(=O)C2CSC(=O)C2)cc1 (configuration not stated) do in these assays?
Measles CPE: inactive; CYP2C9 inhib: inactive; CYP2C9 act: inactive; CYP2C19 act: inactive; CYP2C19 inhib: inactive

What do the screens show for `CCCC(=O)Nc1ccc(NC(=O)c2ccccc2OC)cn1`?
Measles CPE: inactive; CYP2C9 inhib: inactive; CYP2C9 act: 3.2; CYP2C19 act: inactive; CYP2C19 inhib: 51

Results for Cn1c(C(=O)Nc2ccccc2)cc2sccc21 ?
Measles CPE: inactive; CYP2C9 inhib: inactive; CYP2C9 act: inactive; CYP2C19 act: inactive; CYP2C19 inhib: inactive

How did O=C1COc2ccc(C(=O)c3ccccc3C(=O)O)cc2N1 do in these assays?
Measles CPE: inactive

What do the screens show for `Cc1ccc2nc3sc(C(=O)N4CCCc5ccccc54)c(N)c3cc2c1`?
Measles CPE: inactive; CYP2C9 inhib: 91.5; CYP2C9 act: inactive; CYP2C19 act: inactive; CYP2C19 inhib: 86.9

How did COC(=O)c1ccc2c(=O)n(NC(=O)C(c3ccccc3)c3ccccc3)c(=S)[nH]c2c1 do in these assays?
Measles CPE: inactive; CYP2C9 inhib: 62; CYP2C9 act: inactive; CYP2C19 act: inactive; CYP2C19 inhib: inactive

What do the screens show for `CCOc1ccccc1NC(=O)CSc1nnc(CNC(=O)COc2ccc(Cl)cc2)o1`?
Measles CPE: inactive; CYP2C9 inhib: inactive; CYP2C9 act: 2; CYP2C19 act: inactive; CYP2C19 inhib: inactive

What do the screens show for `Cc1cc(C)c(OCC(=O)Nc2cccc(O)c2)cc1C`?
Measles CPE: inactive; CYP2C9 inhib: inactive; CYP2C9 act: inactive; CYP2C19 act: inactive; CYP2C19 inhib: 75

What do the screens show for `C=CCn1c(C)cc(C(=O)CSc2nnc(-c3cccc(S(=O)(=O)N(CC)CC)c3)o2)c1C`?
Measles CPE: inactive; CYP2C9 inhib: 89; CYP2C9 act: inactive; CYP2C19 act: inactive; CYP2C19 inhib: 87

What do the screens show for `Cn1c(C(=O)Nc2ccc3c(c2)OCO3)cc2sccc21`?
Measles CPE: inactive; CYP2C9 inhib: inactive; CYP2C9 act: inactive; CYP2C19 act: inactive; CYP2C19 inhib: 96

What do the screens show for `CCOc1ccccc1OCC(=O)NCc1ccco1`?
Measles CPE: inactive; CYP2C9 inhib: inactive; CYP2C9 act: inactive; CYP2C19 act: inactive; CYP2C19 inhib: 65

Results for CCC(=O)NC(=S)Nc1cccc(-c2nc3ncccc3o2)c1 ?
Measles CPE: inactive

What do the screens show for `Cc1ccc2cc(C#N)c(N3CCCC3)nc2c1C`?
Measles CPE: inactive; CYP2C9 inhib: inactive; CYP2C9 act: inactive; CYP2C19 act: inactive; CYP2C19 inhib: inactive

How did Cc1cc(Cl)cc(Br)c1OCCCN1C(=O)NC(C)(C)C1=O do in these assays?
Measles CPE: inactive; CYP2C9 inhib: inactive; CYP2C9 act: inactive; CYP2C19 act: inactive; CYP2C19 inhib: 90.4

What do the screens show for `Cc1sc(NC(=O)CSc2nnc(CCNC(=O)c3cccs3)n2C)nc1-c1ccccc1`?
Measles CPE: inactive

Results for CCN(CC)c1ccc(C(=O)NC(=S)N2CCN(Cc3ccc4c(c3)OCO4)CC2)cc1 ?
Measles CPE: inactive

How did O=C(c1cc(-c2cccs2)on1)N1CCc2ccccc2C1 do in these assays?
Measles CPE: inactive

What do the screens show for `COc1ccccc1N1CCN(C(=O)c2ccncc2)CC1`?
Measles CPE: inactive; CYP2C9 inhib: 86.3; CYP2C9 act: inactive; CYP2C19 act: inactive; CYP2C19 inhib: 100.4

What do the screens show for `COc1ccc(Cl)cc1Nc1nc(-c2sc(NC(=O)c3ccccc3)nc2C)cs1`?
Measles CPE: inactive; CYP2C9 inhib: 68; CYP2C9 act: inactive; CYP2C19 act: inactive; CYP2C19 inhib: inactive

Results for CCn1cc(/C=N/NC(=O)c2ccc3c(c2)OCO3)c(C)n1 ?
Measles CPE: inactive; CYP2C9 inhib: inactive; CYP2C9 act: inactive; CYP2C19 act: inactive; CYP2C19 inhib: inactive

What do the screens show for `COc1ccc(CCNC(=O)c2nnn(-c3cccc(C)c3)c2N)cc1OC`?
Measles CPE: inactive; CYP2C9 inhib: 68.0; CYP2C9 act: inactive; CYP2C19 act: inactive; CYP2C19 inhib: inactive

What do the screens show for `N#CC1=C(N)Oc2cc(O)ccc2C1c1ccncc1` (configuration not stated)?
Measles CPE: inactive; CYP2C9 inhib: 92.5; CYP2C9 act: inactive; CYP2C19 act: inactive; CYP2C19 inhib: 84.3

How did COc1ccc(NC(=O)c2ccc(-n3cccn3)nc2)cc1 do in these assays?
Measles CPE: inactive; CYP2C9 inhib: inactive; CYP2C9 act: inactive; CYP2C19 act: inactive; CYP2C19 inhib: inactive

Results for NS(=O)(=O)c1ccc(CNC(=O)c2ccc(Br)o2)cc1 ?
Measles CPE: inactive; CYP2C9 inhib: inactive; CYP2C9 act: inactive; CYP2C19 act: inactive; CYP2C19 inhib: inactive

Results for Cc1noc(C)c1S(=O)(=O)N(C)CC(=O)NCc1ccccc1 ?
Measles CPE: inactive; CYP2C9 inhib: inactive; CYP2C9 act: inactive; CYP2C19 act: inactive; CYP2C19 inhib: inactive

What do the screens show for `COc1cc(NC(=O)COC(=O)C2CC2)c(C)cc1[N+](=O)[O-]`?
Measles CPE: inactive

How did CC(=O)N1CCCc2cc(S(=O)(=O)N(CC(C)C)CC(C)C)ccc21 do in these assays?
Measles CPE: inactive; CYP2C9 inhib: inactive; CYP2C9 act: inactive; CYP2C19 act: inactive; CYP2C19 inhib: inactive

What do the screens show for `O=Cc1cn(CC(=O)N2CCCCC2)c2ccccc12`?
Measles CPE: inactive

Results for O=C(COc1ccc(F)cc1)N1c2ccccc2CCc2ccccc21 ?
Measles CPE: inactive

Results for COc1cccc(NC(=O)COC(=O)c2cccnc2)c1 ?
Measles CPE: inactive; CYP2C9 inhib: inactive; CYP2C9 act: inactive; CYP2C19 act: inactive; CYP2C19 inhib: 66.6

What do the screens show for `COc1ccc(C(=O)Nc2oc(-c3ccccc3)c(-c3ccccc3)c2C#N)cc1OC`?
Measles CPE: inactive; CYP2C9 inhib: 73.7; CYP2C9 act: inactive; CYP2C19 act: inactive; CYP2C19 inhib: inactive

What do the screens show for `Cc1ccc(S(=O)(=O)N2CCC(C(=O)N3CCC[C@H]3C(=O)NC3CCS(=O)(=O)C3)CC2)cc1` (some centres not stated)?
Measles CPE: inactive; CYP2C9 inhib: inactive; CYP2C9 act: inactive; CYP2C19 act: inactive; CYP2C19 inhib: inactive

Results for COc1ccc(CNC(=O)C/C(C)=N/NC(=O)C(c2ccccc2)c2ccccc2)cc1 ?
Measles CPE: inactive; CYP2C9 inhib: 55.5; CYP2C9 act: inactive; CYP2C19 act: inactive; CYP2C19 inhib: inactive

How did COc1ccc(OC)c(Nc2cc(C(=O)NCCCN3CCOCC3)c3ccccc3n2)c1 do in these assays?
Measles CPE: inactive; CYP2C9 inhib: inactive; CYP2C9 act: inactive; CYP2C19 act: inactive; CYP2C19 inhib: inactive

High-throughput results from PubChem.
